Source: ChEMBL document CHEMBL3988442, “University of Dundee, Small-Polar-MMV Screening Library” (2021)
Out of some 48,000 compounds screened, about 13,000 (27%) showed an effect of 50% or more. The list shows a part of the results.

tested on: Wolbachia pipientis; test: Anti-Wolbachia Cell-Based Screen; type: functional; set-up: scale not given: in the data most compounds retested in dose-response had high values; conditions: 5 µM

Structure (SMILES)	Percent Effect [%]
COC(=O)CC(NC(=O)c1cccc(CS(C)(=O)=O)c1)c1cccs1 (stereo unspecified)	18.46
CN(C)C(=O)N1CCC2(CC1)CNc1ccc(F)cc12.Cl	-3.877
COc1ccc(C)cc1CN1CCN(Cc2nccn2C)C(C)C1 (stereo unspecified)	-12.47
Cc1n[nH]c(C2CN(C(=O)c3cc(C4CC4)on3)CCO2)n1 (stereo unspecified)	119.9
Cc1nc(C(=O)N2CCN(C(C)c3ccccc3F)CC2)cs1 (stereo unspecified)	-7.061
Nc1ncc(CN2C[C@H](C3CC3)[C@@H](N)C2)cn1	-6.254
O=C1CCc2cc(S(=O)(=O)NCc3cc4n(n3)CCNC4)ccc2N1	-63.18
CC(C)CNC(=O)c1nc2c(s1)CCN(C(=O)c1cccnc1)CC2	-3.468
CC(C)n1c(C2CCCN(CCS(C)(=O)=O)C2)nc2ccccc21 (stereo unspecified)	-3.684
Fc1cccc2c1CCC2NCc1cnc(N2CCOCC2)nc1 (stereo unspecified)	3.105
Cc1noc(C(C)C)c1C(=O)NCc1ccc2c(c1)OCCO2	83.78
CCc1noc(CN2CCN(Cc3cccs3)CC2)n1	91.28
Cc1n[nH]cc1CNc1ccc2c(c1)CN(C(=O)OC(C)(C)C)CC2	-19.63
O=C1CC2(CCN(Cc3ncc[nH]3)CC2)CN1Cc1cc(F)cc(F)c1	5.031
O=C(NC1CC1)C1CCCN1c1ncnc2ccsc12 (stereo unspecified)	-11.59
Cn1ncnc1NCc1ccc(F)cc1	113.5
Cc1nonc1OCCNc1ncnc2sc3c(c12)CCNC3	-7.187
CCc1ccccc1OCCN1CCC(NS(C)(=O)=O)CC1	2.392
O=C(Nc1c(F)cccc1F)N1CC(c2nc(C3CC3)no2)C1	16.35
CCCN1CCC(NC(=O)c2csc(C)c2-c2ccccc2)CC1	2.697
O=C(O)C1(n2cccn2)CCN(c2nc(-c3ccccc3)no2)CC1	-0.7442
CCn1cc(CN(C)S(=O)(=O)c2ccc(NC(C)=O)cc2)cn1	5.791
O=C(CCCc1cn[nH]c1)N1CCOCC(O)C1 (stereo unspecified)	-4.397
CC(=O)c1cc(CC(=O)NCc2ccsc2)cs1	-1.009
COCCCC(=O)N(C)c1ccc(F)c(Cl)c1	-0.2217
CNS(=O)(=O)CCCN1CCCC1c1noc(C2CC2)n1 (stereo unspecified)	-1.215

Structure (SMILES)	Percent Effect [%]
Cc1ccc(CN2CC[C@@H]3[C@@H](CO[C@H]3CN3CCN(C)CC3)C2)s1.O=C(O)C(F)(F)F.O=C(O)C(F)(F)F.O=C(O)C(F)(F)F	97.55
CCC(O)CN1CCN(C(=O)CCSC)CC1 (stereo unspecified)	1.956
COc1ccc2c(c1)nc1n2[C@@H](CNCc2cnn(C)c2)COC1	1.636
O=C(CSc1ccccc1)N1CCc2c(ncnc2N2CCOCC2)C1	3.982
Cc1cc(-c2cc(N)c(=O)n(CC(=O)NC3CCCCC3)n2)c(C)o1	117.4
CN1CCC(O)(CNCc2ccc(F)c(C(F)(F)F)c2)CC1	-14.25
COc1cc(C)c(CN2CCC3(CC2)[C@H](O)C[C@@H]3OCCN)cc1C	3.65
CCN(Cc1cccc2c1OCO2)C(=O)Nc1cn[nH]c1	109.5
CN(CCCc1cnn(C)c1)c1nccc(-c2cc(C(=O)O)ccn2)n1	108.4
COc1ccc(OCCc2sc(C3(O)CCCNCC3)nc2C)cc1.Cl (stereo unspecified)	2.251
CCN(CC(=O)NC(C)C)S(=O)(=O)N1CCCCC1C (stereo unspecified)	-3.982
CCC(=O)NC(CC)c1ccccc1C (stereo unspecified)	115.1
CN(C)C(=O)CO[C@@H]1CN(Cc2ccccc2)[C@@H]2CCCO[C@@H]21	-2.745
CC(C)N1CCC(C(=O)N[C@H](C(=O)O)c2cccc(F)c2F)CC1	23.96
Cc1ccc(C(=O)NCCNC(=O)N(C)C(C)c2ccccn2)cc1 (stereo unspecified)	-4.194
CCn1ccnc1CN1C[C@@H](CN2CCCC2)[C@@H](CO)C1	-1.438
CC(C)c1nccc(CN(C)Cc2cccc(-n3cccn3)c2)n1	104.6
O=C(NC1CC1)c1cnc(-c2noc3cc(N4CCCCC4)ccc23)s1	-8.879
COCCN(Cc1ccccc1)Cc1nc(-c2ccsc2)no1	2.788
CN(Cc1ccsc1)C(=O)Nc1ccc(S(C)(=O)=O)nc1	-1.265
Cc1nc(C(C)(C)NC(=O)Nc2ccncc2)no1	-5.529
COCc1cnc2n1CCN(C(=O)c1ccc3ccccc3n1)C2C.O=C(O)C(F)(F)F (stereo unspecified)	-39.11
Nc1no[n+]([O-])c1C(=O)NCc1ccccn1	131.2
O=C(NCC1CC2(CO1)CN(Cc1cccs1)C2)C1CCC1.O=C(O)C(F)(F)F (stereo unspecified)	112.2
Cc1nc(Nc2nccs2)cc(C2CN(C(C)C)C2)n1	64.11
